Experimental data from PubChem BioAssay AID2650 (Broad Institute, 2010).
In all, about 320,000 compounds went through this assay and about 320 (0.1%) were called active.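 How the source made its calls: active means more than half of replicates show inhibition above 20%; inconclusive means some but at most half of replicates above 20% inhibition; inactive means no replicate shows inhibition above 20%.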 Many of the other results were omitted from the sample, so actives are more common in it than they were.

Molecular target: Glycogen synthase kinase-3 alpha (Homo sapiens) (UniProt P49840)
Test: blockers of GSK3A enzyme activity – biochemical, luminescence, cell-free homogeneous, HTS, primary screen (AID 2650);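 further: GST-tagged GSK-3 alpha with peptide substrate and 25 µM ATP; 0% = DMSO neutral wells and 100% = GW8510 positive control wells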
Conditions: GSK-3 alpha kinase, ADP-Glo luminescence, 60 min; at 10 µM; active compounds read high

Chain of Glycogen synthase kinase-3 alpha (Homo sapiens) (P49840 whole entry, looked up): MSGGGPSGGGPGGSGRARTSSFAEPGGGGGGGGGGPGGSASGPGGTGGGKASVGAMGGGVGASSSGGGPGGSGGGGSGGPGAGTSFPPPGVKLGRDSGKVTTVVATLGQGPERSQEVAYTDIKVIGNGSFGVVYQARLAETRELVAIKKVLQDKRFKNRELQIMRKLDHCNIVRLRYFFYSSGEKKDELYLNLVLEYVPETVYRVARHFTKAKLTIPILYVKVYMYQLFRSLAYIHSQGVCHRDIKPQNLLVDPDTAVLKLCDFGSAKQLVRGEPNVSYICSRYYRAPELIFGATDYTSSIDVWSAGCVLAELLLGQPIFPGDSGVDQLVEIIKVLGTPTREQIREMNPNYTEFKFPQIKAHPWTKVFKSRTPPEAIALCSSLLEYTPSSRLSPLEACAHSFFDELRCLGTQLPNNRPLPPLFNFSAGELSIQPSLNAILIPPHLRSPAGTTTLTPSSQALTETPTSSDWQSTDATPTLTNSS

SMILES | inhibition
Brc1ccc(/C=N/N2CCN(C3c4ccccc4-c4ccccc43)CC2)s1 | -1% (inactive)
CC(c1ccco1)N(C(=O)c1ccc(S(=O)(=O)N2CCCCC2)cc1)c1ccccn1 (centres undefined) | -1.32% (inactive)
Cc1cccc2sc(N(CCCN(C)C)C(=O)CCS(=O)(=O)c3ccccc3)nc12 | 1.84% (inactive)
O=C(CN(C(=O)c1csnn1)c1cccc(F)c1)NCc1ccc(F)cc1 | 0.738% (inactive)
COc1cc2c(cc1OC)CC1(CCCCC1)N=C2 | 0.717% (inactive)
O=C(c1ccc(N2CCOCC2)c([N+](=O)[O-])c1)N1CCN(c2ccccc2F)CC1 | -2.69% (inactive)
O=C(CN1C(=O)NC2(CCCCCC2)C1=O)NCc1ccc(F)cc1 | -1.44% (inactive)
CC1CN(c2nc(Nc3ccccc3)nc(N)c2[N+](=O)[O-])CC(C)O1 (centres undefined) | 38.9% (inactive)
CCOC(=O)CN(C(=O)COc1nc(-c2ccccc2)cc(C)c1C#N)c1ccc(F)cc1 | 0.174% (inactive)
COCCCn1c(Cc2csc(Nc3cccc(Cl)c3)n2)nnc1SCC(=O)OC1CCCCC1 | 1.8% (inactive)
CC1CCCCC12NC(=O)N(CC(=O)OCC(=O)NCc1ccc(F)cc1)C2=O (centres undefined) | -2.66% (inactive)
CCOC(=O)/C=C/c1ccc(C(F)(F)F)cc1S(=O)(=O)NC(C)(C)C | 0.204% (inactive)
CCOc1ccc(-c2noc(CCC(=O)NC3CCCC3)n2)cc1OC | -2.18% (inactive)
Cc1cc(C)cc(N(CCC#N)C(=O)CN2C(=O)NC3(CCCC3)C2=O)c1 | -1.84% (inactive)
CC(=O)c1cnc(SCC(=O)O)nc1C | -1.4% (inactive)
CC(C)(C)c1nc(NCC2CCCO2)c2nnn(Cc3ccccc3)c2n1 (centres undefined) | -0.49% (inactive)
CC(C)CCNC(=O)c1ccc2c(Cl)c3c(nc2c1)CCC3 | 1.16% (inactive)
CC1CC(=NNC(=O)C2COc3ccccc3O2)CC(C)(C)C1 (centres undefined) | 0.373% (inactive)
Cc1ccc(C)c(CN2CCC(CNC(=O)Nc3ccc(C)c(F)c3)CC2)c1 | -0.807% (inactive)
CCCCN(CC)CCNC(=O)c1[nH]c(C)c(C(C)=O)c1C | 1.47% (inactive)
O=C(CNC(=O)OCc1ccccc1)Oc1cc2oc(=O)cc(-c3ccccc3)c2cc1Cl | -0.182% (inactive)
COC(=O)c1ccc(C23CC4(C2)[C@H](CN(Cc2cccnc2)[C@@H]4c2ccccc2)C3c2ccc(Cl)nc2)cc1 (some centres undefined) | -1.59% (inactive)
O=C1CN(C(=O)COC(=O)/C=C/c2ccc(F)cc2)c2ccccc2N1 | -0.211% (inactive)
Cc1ccccc1-c1cc(C(=O)NCc2cccs2)n(CC2CC(c3cccnc3)=NO2)n1 (centres undefined) | 8.15% (inactive)
Cc1ccc(NC(=O)C2CCC(C(C)(C)C)CC2)cc1S(=O)(=O)N1CCOCC1 (centres undefined) | -0.864% (inactive)
CCN1CCN(c2c(Cl)cccc2NC(=O)c2ccc(Br)o2)CC1 | 84.2% (active)
CC(C)(C)NS(=O)(=O)NC(=O)C1=C(N2CCCC2)COC1=O | -2.51% (inactive)

SMILES | inhibition
Cc1ccc(CNCc2ccc3c(c2)OCO3)c(C)c1 | -0.957% (inactive)
CC(C(=O)N1CCOCC1)N1c2cccc3cccc(c23)S1(=O)=O (centres undefined) | 3.12% (inactive)
Cc1ccc(NS(=O)(=O)c2cn(C)c(=O)n(C)c2=O)c(C)c1 | -0.792% (inactive)
COc1ccccc1NC(=O)CSc1nnc(CNC(=O)c2ccccc2F)o1 | -1.79% (inactive)
CC1CC1C(=O)OCC(=O)Nc1cccc(F)c1 (centres undefined) | -2.53% (inactive)
Nn1c(SCC(=O)Nc2ccc3c(c2)CCC3)nnc1C1CC1 | -1.28% (inactive)
O=C(c1ccc(CS(=O)(=O)c2ccccc2)o1)N1CCN(c2ccccc2)CC1 | -1.56% (inactive)
Cc1c(OC(C)C(=O)NCC2CCC(C(=O)O)CC2)ccc2c1oc(=O)c1ccccc12 (centres undefined) | 2.24% (inactive)
CC(C)C[C@@H](COc1ccccc1)N1CCN(CC(C)C)CCC1=O | -0.599% (inactive)
Cc1cccn2c(=O)nc(SCC(=O)NCc3ccccc3Cl)nc12 | -2.07% (inactive)
CCc1nc(SCC(=O)Nc2ccccc2OC)n[nH]1 | 0.384% (inactive)
COc1ccc(-n2c(=S)[nH]c3sc4c(c3c2=O)CCc2ccccc2-4)cc1 | -1.96% (inactive)
Nc1nonc1-n1nnc(C(=O)N/N=C/c2ccccc2O)c1CN1CCCC1 | 49.8% (inactive)
O=C(OCC1OC(Oc2ccc(O)cc2)C(O)C(O)C1O)c1ccccc1 (centres undefined) | 19.4% (inactive)
COc1ccc(N(C)C(=O)CCS(=O)(=O)c2cccc3nsnc23)cc1 | -0.848% (inactive)
Cc1noc(/C=C/c2ccco2)c1S(=O)(=O)N1CCC(C(=O)N2CCc3ccccc32)CC1 | -1.67% (inactive)
O=S(=O)(NC1CC2CCC1C2)c1ccc(Cl)cc1 (centres undefined) | -0.939% (inactive)
C=CCNC(=O)C1CC=CCC1C(=O)O (centres undefined) | 3.88% (inactive)
C=CCNc1nc(N)c([N+](=O)[O-])c(NC2CCCCC2)n1 | 0.434% (inactive)
CC(=O)c1cccc(OCC(=O)OCC(=O)Nc2cc(S(=O)(=O)N3CCCCC3)ccc2C)c1 | 2.43% (inactive)
Cc1ccccc1C(=O)N1CCC(C(=O)Oc2ccc(C#N)cc2)CC1 | 3.01% (inactive)
Cc1c(Cl)cccc1NC(=O)NCc1ccc(C)n1C | -2.74% (inactive)
COc1ccc(Cn2c(O)c(/C=C3/C=CC=N3)c(=O)[nH]c2=O)cc1 | 0.739% (inactive)
Cc1ccc2c(c1)N(CC(=O)NCCc1ccc(Cl)cc1)C(=O)c1cccnc1O2 | -2.75% (inactive)
CC(C)(C)c1ccc(/C=C/C(=O)NCCCn2ccnc2)cc1 | 1.07% (inactive)
Cc1c(C(=O)Nc2cccc(S(=O)(=O)N3CCOCC3)c2)oc2ccccc12 | -2.02% (inactive)
c1ccc2c(NCC3CCCO3)nc(-c3ccncc3)nc2c1 (centres undefined) | 4.61% (inactive)
